Source: PubChem (National Center for Advancing Translational Sciences (NCATS))
Nrf2 block: Nrf2 qHTS screen for inhibitors; actives 2.1% (n = 360,000); Potency, µM (titrated, usually from 46 µM), most hits filed as inhibitors; A549 ARE-Fluc reporter, luciferase luminescence, 18-24 h; AID 504444, 2011; also: nearly all actives have a fitted effect of over 60% in size
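In this cell-based qHTS, ARE-driven firefly luciferase in A549 cells reports Nrf2 activity; the luminescent signal after BugLite lysis is the measured value, with a prior CellTiter-Fluor read for cell health.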
HepG2 tox: qHTS for Inhibitors of TGF-b: Cytotox Counterscreen. HepG2 CAGA-GFP viability, ATP luminescence, 18 h. Potency, µM (highest dose often 46.1 µM), actives largely listed as cytotoxic. actives 0.76% (n = 410,000). AID 588856, 2011
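HepG2 CAGA-GFP cells (1000/well, DMEM with 1% FBS) received compound, then TGF-beta at 500 pg/mL final, and were incubated 18 hours at 37 degrees C. Viability was read by CellTiter-Glo luminescence. Media-only wells were set as complete cell-killing and DMSO as no toxicity.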
Nrf2 activator: qHTS of Nrf2 Activators | AREc32 ARE-luciferase reporter (MCF7-derived line), luminescence, 24 h | Potency, µM (highest dose often 46.1 µM), actives largely listed as activators | actives 0.31% (n = 410,000); also: nearly all actives have a fitted effect of over 65% in size
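Reporter line AREc32 (ARE-Fluc), seeded overnight in OPTI-MEM with 5% FBS; compound pin-transferred, 24 hr at 37 deg C, 5% CO2; luminescent read-out.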
A549 tox: Nrf2 qHTS screen for inhibitors: counterscreen for cytotoxicity; A549 ARE-Fluc cells, CellTiter-Fluor viability, 18-24 h; Potency, µM (top dose mostly 46 µM), most hits filed as inhibitors; actives 0.16% (n = 390,000)
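A549 ARE_Fluc cells in 5% FBS OPTI-MEM were exposed to compounds in concentration-response for 18-24 h at 37 deg C. Viability was read by CellTiter-Fluor fluorescence (Ex 405/Em 525) after 30 min, before the luciferase read.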
TGFb SMAD3 inh: qHTS for Inhibitors of TGF-b; actives 1.2% (n = 410,000); HepG2 CAGA-GFP TGF-b/SMAD3 reporter, GFP fluorescence, 18 h; TGF-beta stimulated, 500 pg/mL final; Potency, µM (titrated, usually from 46.1 µM), actives largely listed as inhibitors; also: nearly all actives have a fitted effect of over 65% in size
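Using HEPG2 CAGA-GFP reporter cells at 1000 cells/well, we pinned test compounds, stimulated with recombinant TGF-beta (500 pg/mL final) and measured total well GFP after 18 h.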
Each line names hits and unclear results; the compound was inactive in the other large screens. A selection: hits, their analogues and other compounds. The true share with any hit is near 3.6%. Calls follow the shape of the dose curve; as a rule, active = well fitted curve in the direction sought with a large enough effect; inconclusive = small, poorly fitted or top-dose-only effect, or another doubt; inactive = no such curve, though single readings can be large; an effect the other way counts as inactive or inconclusive.

Cc1ccccc1NC(=S)N1CCN(Cc2ccccc2)CC1	none
Cc1ccc(C(C[N+](=O)[O-])n2nc(C)cc2C)cc1 (configuration not stated)	none
Cc1oc(-c2cccc(Cl)c2)nc1CS(=O)(=O)CC(=O)NC(C)CCc1ccccc1 (configuration not stated)	TGFb SMAD3 inh 10µM
CCOC(=O)/C(=C/c1ccc(OC(F)F)cc1)C1=Nn2c(nnc2-c2ccc(Cl)cc2)SC1	Nrf2 block inconclusive, HepG2 tox 3.2µM, Nrf2 activator inconclusive, A549 tox inconclusive, TGFb SMAD3 inh inconclusive
NC(N)=N/N=C/c1ccc(Cl)c(Cl)c1	HepG2 tox 13µM, TGFb SMAD3 inh inconclusive
O=C(N/N=C/c1c(Cl)nc2ccccn2c1=O)c1cccnc1	Nrf2 block inconclusive, Nrf2 activator 14µM, TGFb SMAD3 inh inconclusive
CCc1cccc(NC(=O)C(Cc2ccccc2)n2cccc2)c1 (configuration not stated)	Nrf2 block 21µM, TGFb SMAD3 inh inconclusive
CCn1c2ccccc2c2cc(CN3CCN(Cc4ccc(Br)cc4)CC3)ccc21	HepG2 tox 11µM, TGFb SMAD3 inh inconclusive
CN(C)S(=O)(=O)c1ccc(C(=O)Nc2nc(-c3cc4ccccc4o3)cs2)cc1	Nrf2 block 6.5µM, TGFb SMAD3 inh inconclusive
CC1CCN(S(=O)(=O)c2ccc3nc(NCc4ccccc4)ccc3c2)CC1	Nrf2 block 16µM, TGFb SMAD3 inh inconclusive
COc1cc2c(cc1OC)CN(C(=O)CCOc1ccccc1C)CC2	A549 tox inconclusive
COc1nc(N/N=C/c2cc3c(cc2Br)OCO3)nc(N2CCOCC2)n1	Nrf2 block 16µM
COc1ccc(-c2ccc(C(=O)NCc3ccccc3)c3occc23)c(C)c1	TGFb SMAD3 inh inconclusive (no result: Nrf2 block, A549 tox)
CCn1c2c(c(=N)c3c1CCC3)CCC2	none
CC(=O)c1cccc(NC(=O)c2cccc(N3C(=O)c4ccccc4C3=O)c2)c1	HepG2 tox 2.8µM
CS(=O)(=O)N1CCc2cc(-c3csc(NCC4CCCO4)n3)ccc21 (configuration not stated)	Nrf2 block inconclusive
CS(=O)(=O)N1CCc2cc(C(=O)OCC(=O)c3ccccc3)ccc21	Nrf2 block inconclusive
CC1CCc2cc(F)ccc2N1C(=O)C12CCC(C)(C(=O)O1)C2(C)C (configuration not stated)	none
O=C(c1cc(-c2ccc(Br)cc2)n[nH]1)N1CCN(S(=O)(=O)c2ccc(Br)cc2)CC1	none
CCC(C)N1C(=O)S/C(=C/c2ccc3c(c2)n(C)c(=O)n3C)C1=O (configuration not stated)	Nrf2 block inconclusive
Cn1nnnc1Sc1ncnc2scc(-c3ccc(C#N)cc3)c12	Nrf2 block 16µM, A549 tox inconclusive, TGFb SMAD3 inh inconclusive
Cc1ccc(NC(=O)C2CCN(S(=O)(=O)c3ccc4c(c3)CC(C)N4C(=O)C3CCC3)CC2)nc1 (configuration not stated)	Nrf2 block inconclusive, TGFb SMAD3 inh inconclusive
COc1ccc(-c2nc(-c3ccccc3)c(-c3cc([N+](=O)[O-])ccc3C)[nH]2)cc1O	TGFb SMAD3 inh inconclusive
COc1ccc(CC(=O)Nc2ccc(N3CCCCC3)cc2)cc1	Nrf2 block inconclusive
CCOc1ccc(C(=O)/C=C/Nc2ccc(S(=O)(=O)N=C(N)N)cc2)cc1	TGFb SMAD3 inh 20µM
CCc1ccc2nc(N3CCN(C(=O)c4ccccc4)CC3)sc2c1	none (no result: Nrf2 block)
Cc1ccc(S(=O)(=O)CC(CN2CCOCC2)N2CCOCC2)cc1 (configuration not stated)	none
O=C(NN=C1CCCCCC1)c1cn(-c2ccccc2)nc1-c1ccccc1	none
CC(C)C(=O)Nc1cccc(S(=O)(=O)c2cccc(NC(=O)C(C)C)c2)c1	Nrf2 block 20.6µM
COc1ccc(-c2cc(C(F)(F)F)nc(S(=O)(=O)CCCC(=O)Nc3cccc(O)c3)n2)cc1OC	HepG2 tox 5.6µM, Nrf2 activator inconclusive, TGFb SMAD3 inh 3.5µM
